# A selection: hits, their analogues and other compounds. The true share with any hit is near 2.4%.
# Rango release inh: inhibition of RanGTP-driven Rango-importin beta dissociation | O95149+P62826 | Biochemical FRET Rango-importin beta, RanGTP-induced dissociation | Potency, µM (top dose mostly 46.1 µM), inactives show top-dose activity change, negative = inhibition | actives 0.071% (n = 340,000) | AID 540253; calls by dose curve; also: % of control where 0% means no effect; nearly all actives have a fitted effect of over 45% in size
#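 FRET read at 45 min, room temperature: inhibitors block the CFP/YFP signal rise when RanGTP (0.6 uM Ran, 2 mM GTP, 0.2 uM RCC1) frees Rango (0.1 uM) from importin beta (0.25 uM). Pre-read after 5 min compound exposure flags interference.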
# Tb PGK inh: blocks T. brucei phosphoglycerate kinase. P07378. PGK/GAPDH coupled, Kinase-Glo luminescence, 60 min. Potency, µM (top dose mostly 57.5 µM), without a hit: at the highest dose activity change, negative = inhibition, hits mostly inhibitors. actives 0.043% (n = 380,000); also: % is scaled to controls: 0 for no effect and ±100 for the full control effect; nearly all actives have a fitted effect of over 60% in size
#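 Luminescent ATP detection (Kinase-Glo Plus) follows a 60-minute room-temperature incubation, with wells lacking PGK as controls. Buffer: 100 mM TEA (pH 7.6), 5 mM MgCl2, 0.01% Tween-20. Coupling enzyme GAPDH (100 nM final) supplies unstable 1,3-BPG in-well.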
# Rango-impB inh: prevents formation of the Rango-importin beta complex. Q14974. Rango CFP/YFP FRET sensor + importin beta, 45 min. Potency, µM (top dose mostly 92.2 µM), for the others: at the highest dose inhibition of complex formation. actives 0.031% (n = 340,000). AID 540263; calls by dose curve;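 also: 0% = DMSO wells and 100% = buffer wells lacking importin beta; nearly all actives have a fitted effect of over 15% in size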
#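 FRET biosensor (snurportin 1 IBB flanked by EYFP and cerulean), 50 nM, with compound 5 min, then 0.125 microM importin beta in PBS, 1 mM DTT, 0.02% Tween-20, 0.1% BSA. CFP/YFP ratio read after 45 min at room temperature; pre-read flags interference.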
# ELG1 DNA repair: ELG1-dependent DNA repair inhibition; HEK293T ELG1-luciferase reporter, luminescence, 16 h; DNA damage induced by 5-fluorouridine; Potency, µM (highest dose often 46.1 µM), without a hit: at the top dose activity change, negative = inhibition, usual class: inhibitors; actives 2.3% (n = 330,000); AID 504467; also: % is scaled to controls: 0 for no effect and ±100 for the full control effect; nearly all actives have a fitted effect of over 55% in size
#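 Quantitative HTS, concentration-response format. 2,000 cells/well co-treated with 5-fluorouridine and compound, 16 hr in 5% CO2 at 37 °C; ONE-Glo luminescence read after 30 min.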
# PKM2 act: PKM2 (human) enzyme activation; P14618; purified PKM2, Kinase-Glo ATP luminescence, activation; response scale: 0% is enzyme alone, no compound; Potency, µM (series often up to 57.5 µM), without a hit: at the highest dose activation, actives largely listed as activators; actives 0.34% (n = 260,000); also: % is scaled to controls: 0 for no effect and ±100 for the full control effect; nearly all actives have a fitted effect of over 55% in size
# Target sequence (P14618 whole entry, looked up): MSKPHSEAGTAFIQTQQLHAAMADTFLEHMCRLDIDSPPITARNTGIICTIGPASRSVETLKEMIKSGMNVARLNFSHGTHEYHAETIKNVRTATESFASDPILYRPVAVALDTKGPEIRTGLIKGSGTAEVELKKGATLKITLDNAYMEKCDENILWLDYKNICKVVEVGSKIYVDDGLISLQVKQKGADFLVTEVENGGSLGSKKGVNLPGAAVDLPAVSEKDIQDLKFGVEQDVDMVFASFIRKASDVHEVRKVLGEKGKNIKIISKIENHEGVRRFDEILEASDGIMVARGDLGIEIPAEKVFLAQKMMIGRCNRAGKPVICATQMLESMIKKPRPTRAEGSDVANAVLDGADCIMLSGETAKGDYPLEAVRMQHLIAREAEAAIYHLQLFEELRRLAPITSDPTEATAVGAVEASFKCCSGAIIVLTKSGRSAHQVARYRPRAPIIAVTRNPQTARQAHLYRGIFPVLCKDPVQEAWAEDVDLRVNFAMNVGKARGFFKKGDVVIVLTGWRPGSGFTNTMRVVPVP
#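 ATP formation by purified human PK-M2, quantified via coupled luciferase luminescence after 1 h at room temperature with 0.1 mM ADP and 0.5 mM PEP final.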
# Tb PFK inh-1: inhibitors of T. brucei phosphofructokinase; T. brucei PFK, ADP-Glo luminescence; AID 485367; actives 0.17% (n = 330,000); Potency, µM (series often up to 57.5 µM), for inactives: top-dose activity, negative = inhibition, most hits filed as inhibitors;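 also: 0% = uninhibited 1x PFK enzyme wells and -100% = no-enzyme wells; nearly all actives have a fitted effect of over 60% in size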
#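 ADP-Glo luminescence quantified ADP after 45 min at room temperature, with 1.25 nM T. brucei PFK, 0.1 mM ATP and 0.5 mM fructose-6-phosphate in pH 8.0 TEA buffer. qHTS titrations up to 57 µM; curves classified by quality.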
# Tb PFK KinaseGlo: Tb phosphofructokinase inhibition, orthogonal luminescence; shares compounds with Tb PFK inh-1; Tb PFK enzyme, ATP depletion, Kinase-Glo Plus luminescence; Potency, µM (highest dose often 57.5 µM), for the others: at the highest dose inhibition; actives 47% (n = 1,100); AID 504636; calls by dose curve; also: nearly all actives have a fitted effect of over 60% in size
# Tb PFK inh-2: T. brucei PFK enzyme inhibition, hit validation | AID 504637 | shares compounds with Tb PFK inh-1 | purified T. brucei PFK, ADP-Glo luminescence, 45 min | actives 41% (n = 1,100) | Potency, µM (doses to about 57.5 µM), for the others: top-dose activity change, negative = inhibition, most hits filed as inhibitors;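 also: plate controls were full PFK enzyme control for no effect and no enzyme control for full effect; nearly all actives have a fitted effect of over 60% in size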
# The depositor's hits bear a star; i = inactive; u = inconclusive; x = not tested or not shown. Unless noted, calls follow the shape of the dose curve; as a rule, active = well fitted curve in the direction sought with a large enough effect; inconclusive = small, poorly fitted or top-dose-only effect, or another doubt; inactive = no such curve, though single readings can be large; an effect the other way counts as inactive or inconclusive. Potency is read from the fitted curve at half-maximal effect.
SMILES,Rango release inh,Tb PGK inh,Rango-impB inh,ELG1 DNA repair,PKM2 act,Tb PFK inh-1,Tb PFK KinaseGlo,Tb PFK inh-2
Cc1cc(/C=C2\C(=O)NC(=O)N(c3ccc(F)cc3)C2=O)c(C)n1-c1cccc(C(=O)O)c1,-9.8%,10.6%,u,4.9%,9.1%,28.1%,x,x
N#Cc1cccc(NC(=O)CSc2nc3c(cc2C#N)N2CCC3CC2)c1,x,-6.0%,x,x,x,x,x,x
O=C(NC1CCCC1)c1ccc(CSc2nc3ccncc3n2Cc2ccc(F)cc2)cc1,-2.4%,-4.5%,-0.4%,u,-1.4%,u,u,26.9µM*
Cc1ccc(-n2c(/C=C/c3cc(Br)cs3)nc3ccccc3c2=O)cc1,x,-1.8%,x,x,x,x,x,x
Fc1ccc(CCNCc2ccc(Cl)c(Cl)c2)cc1,17.0%,x,-1.9%,8.3%,-0.1%,u,15.1µM*,26.9µM*
O=C1C(Cl)=C(N2CCCCC2)C(=O)N1c1ccccc1,u,-4.8%,7.1%,20.6%,19.0%,u,-19.3%,13.2%
O=C1C(Cl)=C(N2CCOCC2)C(=O)N1c1ccccc1F,21.4%,-0.7%,u,-15.6%,7.7%,-1.8%,x,x
COc1cc(/C=N/NC(=O)Cn2c([N+](=O)[O-])cnc2C)ccc1OC(=O)N(C)C,5.0%,x,-4.4%,u,-8.6%,-4.7%,x,x
NCCNc1ccc([N+](=O)[O-])cc1,8.6%,0.2%,0.4%,5.3%,3.2%,u,u,u
Clc1ccc(CN2C3=NCCCN3c3ccccc32)cc1Cl,23.0%,u,-0.3%,-9.4%,-2.2%,13.5µM*,7.57µM*,13.5µM*
O=C1CC(=O)N(Cc2ccco2)C(=S)N1,u,u,u,3.5%,-1.0%,21.3µM*,23.9µM*,u
CCN(CCNc1ccc([N+](=O)[O-])c2cccnc12)S(=O)(=O)c1ccc(Cl)cc1,40.7%,4.8%,-0.5%,u,-7.2%,-11.2%,x,x
Cc1cc(C)nc(NS(=O)(=O)c2ccc(NC(=O)c3cc(=O)c4ccccc4o3)cc2)n1,u,-7.9%,1.7%,8.7%,x,u,-27.2%,u
O=c1[nH]c(=S)[nH]c(O)c1N=Nc1ccc(-c2ccccc2)cc1[N+](=O)[O-],x,x,x,-3.8%,-31.6%,-16.1%,x,x
Cc1ccc(-c2cc(-c3ccccc3)cc(-c3ccccc3)[n+]2-c2ccccc2)cc1,11.6%,-3.5%,-0.5%,u,x,-9.7%,x,x
Clc1ccc(CN2C3=NCCCN3c3ccccc32)cc1,-7.3%,-6.1%,-2.2%,u,-6.2%,15.1µM*,23.9µM*,30.1µM*
N=c1ccn(Cc2ccc(Cl)cc2)cc1,1.5%,-4.6%,-3.7%,5.17µM*,-0.8%,10.7µM*,u,u
CCc1c(C)c2ccc(OCC(N)=O)cc2oc1=O,-15.9%,-6.6%,-0.6%,u,-7.3%,15.7%,x,x
CCCC1=Nc2cc(C(=O)NC3CCC(C)CC3)ccc2Sc2ccccc21 (stereo not drawn),x,1.5%,x,x,x,x,x,x
COc1ccccc1OCc1nnc(SCC(=O)NCc2ccco2)n1Cc1ccco1,-21.8%,u,u,-2.5%,20.2%,u,7.57µM*,7.57µM*
O=C(COc1ccc(S(=O)(=O)N2CCOCC2)cc1)N1CCN(Cc2ccc3c(c2)OCO3)CC1,-12.3%,-3.9%,0.1%,u,9.0%,-0.1%,x,x

# Screening results deposited in PubChem BioAssay by National Center for Advancing Translational Sciences (NCATS).
